Laboratory results as given in PubChem BioAssay AID493203 (National Center for Advancing Translational Sciences (NCATS), 2011).
Inconclusive results are not listed. Where a call stands in place of a potency, no number is given. Activity calls are given as the source filed them. Calls follow the shape of the dose curve; as a rule, active = well fitted activation curve with a large enough effect; inconclusive = small, poorly fitted or top-dose-only effect; inactive = flat fitted curve, though single readings scatter.

Experiment: qHTS Assay for NPC1 Promoter Activators: Initial hit validation from the primary screen
Details: Huh7 NPC1 promoter-luciferase reporter, luminescence, 24 h; series mostly up to 46.1 µM
How it was run: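 Huh7 cells stably carrying NPC1 promoter-luciferase, 1500 cells per well in OP-MEM I with 10% FBS; compounds added after 2 hours and incubated 24 hours at 37C. Luminescence read 10 minutes after Amplite luciferase reagent.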
Potency is read from the fitted curve at half-maximal effect.

| SMILES | Potency |
| --- | --- |
| CCOC(=O)C1(Cc2cccc(Cl)c2)CCCN(C(=O)CCSC)C1 (stereo unspecified) | inactive |
| O=C(NCCc1ccccc1)c1cc2ncc(Br)cn2n1 | 14100 nM (active) |
| O=C(CCNC(=O)c1ccc(Br)o1)NCc1ccc(Cl)cc1 | inactive |
| CNC(=O)Cn1nc(C)c2ccccc2c1=O | inactive |
| O=C(Nc1nc2ccc(F)cc2s1)c1ccc(N2CCCC2=O)cc1 | 141 nM (active) |
| CC(=O)[C@@H]1[C@@H](C(=O)c2ccc(C)cc2)[C@]2(C(=O)Nc3ccccc32)[C@H]2C=Cc3cc(F)ccc3N12 | inactive |
| CCCCn1c(Nc2ccc(OC)cc2)nc2ccccc21 | inactive |
| COc1ccc(S(=O)(=O)N2CCCC(C(=O)NCc3ccncc3)C2)cc1Cl (stereo unspecified) | inactive |
| O=C(CSc1nnc(-c2ccccn2)o1)Nc1ccccc1Cl | 1250 nM (active) |
| O=C(c1cc2cc(Br)ccc2[nH]1)N1CCc2ccccc21 | 12500 nM (active) |
| CC(=O)Nc1ccc(NC(=O)COc2ncnc3ccccc23)cc1 | inactive |
| CCCOC(=O)Cn1cnc2scc(-c3ccc(OC)cc3)c2c1=O | inactive |
| CCC(=O)N1c2ccccc2NC2=C(C(=O)CCC2)C1c1ccc(N(C)C)cc1 (stereo unspecified) | inactive |
| COc1ccc(NC(=O)CCCN2C(=O)C(c3ccccc3)Oc3cccnc32)cc1OC (stereo unspecified) | inactive |
| COc1ccc(/C=C\c2onc(C)c2S(=O)(=O)N2CCC(C(=O)NCCC(C)C)CC2)cc1 | inactive |
| Cc1ccc(C(=O)Nc2nnc(S(=O)(=O)N3CCOCC3)s2)cc1 | inactive |

| SMILES | Potency |
| --- | --- |
| NNC(=O)c1cccc(S(=O)(=O)Nc2cc(Cl)ccc2Cl)c1 | inactive |
| O=C(C[N+]1(CC#Cc2ccccc2)CCCCC1)c1ccccc1 | inactive |
| Cn1c(CCN2CCN(c3ccccc3)CC2)nc2cc(NC(=O)c3ccco3)ccc21 | inactive |
| CC(Sc1ncnc2c1cnn2-c1ccccc1)C(=O)Nc1ccc(N2CCOCC2)cc1 (stereo unspecified) | inactive |
| Cc1ccc(NC(=O)NC(=O)c2ccccc2)cc1F | 499 nM (active) |
| O=C(NCCSCc1c(F)cccc1Cl)c1ccc(CN2CCOCC2)cc1 | inactive |
| Cc1nn(CCCC(=O)NCc2ccc(F)cc2)c(C)c1[N+](=O)[O-] | inactive |
| COc1ccccc1OCCCC(=O)NCc1ccco1 | inactive |
| N#C/C(=N\Nc1ccc(Cl)cc1)C(=N)N1CCCCC1 | 281 nM (active) |
| COc1ccc(C(c2nnnn2CCc2ccccc2)N2CCN(C3CCCC3)CC2)cc1 (stereo unspecified) | inactive |
| CCC(=O)Nc1cc(-c2cc3ccccc3oc2=O)ccc1OC | 1120 nM (active) |
| Cc1cccc(C)c1NC(=O)Nc1cccs1 | inactive |
| CCOC(=O)c1ccccc1NC(=O)CSc1nnc(Cc2cccn2C)n1-c1ccc(F)cc1 | inactive |
| O=C(O)CSc1nnc(-c2ccncc2)n1CCc1ccccc1 | inactive |
| C=CCc1ccc(OCCOCCNCCOC)c(OC)c1 | inactive |
